Data published in PubChem BioAssay (NCATS).
Results filed as inconclusive are left out. The source made the active and inactive calls. Unless noted, calls follow the shape of the dose curve; as a rule, active = well fitted curve in the direction sought with a large enough effect; inconclusive = small, poorly fitted or top-dose-only effect, or another doubt; inactive = no such curve, though single readings can be large; an effect the other way counts as inactive or inconclusive.

Assays:
[1] = Cell Viability - BJ (AID 421; calls by dose curve;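 also: potency is read from the fitted curve at half-maximal effect; cells exposed to compound for 40 hours at 37 °C before readout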); conditions: BJ fibroblast viability, qHTS
Procedure, shortened: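 Quantitative HTS: ATP depletion in BJ cells after 40 hr compound exposure in complete culture medium, detected with CellTiter-Glo; AC50 from standard Hill fits.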

[2] = Cell Viability - HepG2 (AID 433; calls by dose curve;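 also: potency is read from the fitted curve at half-maximal effect; cells exposed to compound for 40 hours; potency for ATP loss meaning cytotoxicity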); conditions: qHTS
Procedure, shortened: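 ATP luminescence (CellTiter-Glo) after 40 h compound exposure, 37 °C, HepG2, 1500 cells/well, complete medium. Normalized: DMSO = basal, 100 uM tamoxifen = 100% inhibition. AC50 via standard Hill equation.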

[3] = Cell Viability - MRC5 (AID 434; calls by dose curve;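 also: potency is read from the fitted curve at half-maximal effect; cells exposed to compound for 40 hours at 37 °C; potency reflects cytotoxicity seen as loss of intracellular ATP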); conditions: MRC5 lung fibroblast viability, qHTS
Procedure, shortened: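 AC50 values come from Hill-equation fits of intracellular ATP loss, measured by CellTiter-Glo luminescence. Normal lung fibroblasts (MRC5) had 40 hr compound treatment at 37 C, normalized between DMSO and 100 uM tamoxifen.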

[4] = Cell Viability - SK-N-SH (AID 435; calls by dose curve; also: potency is read from the fitted curve at half-maximal effect); conditions: SK-N-SH neuroblastoma cell viability qHTS
Procedure, shortened: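 CellTiter-Glo ATP luminescence, 20 min RT read; cells pre-plated 5 hr, compound 40 hr at 37 °C, 1500 cells/well, complete medium. Normalized DMSO = 0, 100 uM tamoxifen = 100% inhibition; Hill-fit AC50.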

[5] = Cell Viability - N2a (AID 540); conditions: N2a mouse neuroblastoma cell viability; at 92.2 µM (top of the series);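 also: plate controls were DMSO alone for no effect and tamoxifen control for full effect; nearly all actives have a fitted effect of over 45% in size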
Procedure, shortened: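 CellTiter-Glo ATP luminescence, read 20 min after reagent at room temperature, reported viability following 40 h compound treatment at 37 °C. N2a mouse neuroblastoma cells seeded 1500/well; Hill equation gave AC50.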

[6] = Cell Viability - HUV-EC-C (AID 542);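 also: cells exposed to compound for 40 hours; % is scaled to controls: 0 for no effect and ±100 for the full control effect; nearly all actives have a fitted effect of over 35% in size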
Procedure, shortened: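 CellTiter-Glo luminescence measured ATP loss in HUV-EC-C cells (1000/well) after 40 hr compound exposure at 37 °C, in complete culture medium. Concentration-response data were Hill-fitted to give AC50.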

[7] = Cell Viability - SH-SY5Y (AID 544); conditions: SH-SY5Y neuroblastoma cell viability; viability change, negative = cytotoxic: at 92.2 µM (top of the series);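 also: cells exposed to compound for 40 hours; 0% = DMSO alone and -100% = 100 µM tamoxifen; nearly all actives have a fitted effect of over 55% in size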
Procedure, shortened: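 Cytotoxicity measured via ATP-dependent luciferase luminescence (CellTiter-Glo) following 40 h, 37 °C exposure of 1500 SH-SY5Y cells per well. Concentration-response data were fitted with the standard Hill equation to give AC50.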

[8] = Cell Viability - Renal Proximal Tubule (AID 545); conditions: renal proximal tubule cells viability; at 91.7 µM (top of the series), primary cells of rat origin unless noted;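 also: cells exposed to compound for 40 hours; 0% = DMSO only and -100% = 100 µM tamoxifen; nearly all actives have a fitted effect of over 40% in size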
Procedure, shortened: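 Rat kidney proximal tubule cells, freshly isolated; 1000 cells/well, 5 hr settle, compound 40 hr 37 °C. CellTiter-Glo 20 min RT, luminescence read. AC50 by standard Hill fit.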

[9] = Cell Viability - Mesenchymal (AID 546);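 also: cells exposed to compound for 40 hours before reading; 0% = DMSO only and -100% = 100 µM tamoxifen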
Procedure, shortened: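 CellTiter-Glo luminescence (intracellular ATP, 20 min room temperature) after 40 hr compound exposure at 37 °C of 1000 glomerulus-derived human kidney mesenchymal cells/well; AC50 values obtained by fitting qHTS concentration-response data to the Hill equation.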

[10] = qHTS Assay for Identification of Small Molecule Inducers of Hypoxia Response (AID 2120; active = well fitted curve in the direction sought with a large enough effect in the signal ratio, with a control signal flat, not every such curve was filed as active; the % refers to the signal ratio; also: 0% is about no effect)
Procedure, shortened: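 Reporter induction read as the CCF4 blue/green (460nm/530nm) emission ratio after 2.5 h dye loading at room temperature. ME-180 HRE-beta-lactamase cells received titrated compounds for 17 h at 37 degrees Celsius; AC50 values derived.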

[11] = molecular target: Voltage-gated inwardly rectifying potassium channel KCNH2 (Homo sapiens) (UniProt Q12809); assay: qHTS Assay for Small Molecule Inhibitors of the Human hERG Channel Activity (AID 588834);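 also: top concentration of the series differs between compounds; % is scaled to controls: 0 for no effect and ±100 for the full control effect; lower thallium flux fluorescence means stronger hERG block; nearly all actives have a fitted effect of over 50% in size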
Voltage-gated inwardly rectifying potassium channel KCNH2 (Homo sapiens), sequence (Q12809 whole entry, looked up): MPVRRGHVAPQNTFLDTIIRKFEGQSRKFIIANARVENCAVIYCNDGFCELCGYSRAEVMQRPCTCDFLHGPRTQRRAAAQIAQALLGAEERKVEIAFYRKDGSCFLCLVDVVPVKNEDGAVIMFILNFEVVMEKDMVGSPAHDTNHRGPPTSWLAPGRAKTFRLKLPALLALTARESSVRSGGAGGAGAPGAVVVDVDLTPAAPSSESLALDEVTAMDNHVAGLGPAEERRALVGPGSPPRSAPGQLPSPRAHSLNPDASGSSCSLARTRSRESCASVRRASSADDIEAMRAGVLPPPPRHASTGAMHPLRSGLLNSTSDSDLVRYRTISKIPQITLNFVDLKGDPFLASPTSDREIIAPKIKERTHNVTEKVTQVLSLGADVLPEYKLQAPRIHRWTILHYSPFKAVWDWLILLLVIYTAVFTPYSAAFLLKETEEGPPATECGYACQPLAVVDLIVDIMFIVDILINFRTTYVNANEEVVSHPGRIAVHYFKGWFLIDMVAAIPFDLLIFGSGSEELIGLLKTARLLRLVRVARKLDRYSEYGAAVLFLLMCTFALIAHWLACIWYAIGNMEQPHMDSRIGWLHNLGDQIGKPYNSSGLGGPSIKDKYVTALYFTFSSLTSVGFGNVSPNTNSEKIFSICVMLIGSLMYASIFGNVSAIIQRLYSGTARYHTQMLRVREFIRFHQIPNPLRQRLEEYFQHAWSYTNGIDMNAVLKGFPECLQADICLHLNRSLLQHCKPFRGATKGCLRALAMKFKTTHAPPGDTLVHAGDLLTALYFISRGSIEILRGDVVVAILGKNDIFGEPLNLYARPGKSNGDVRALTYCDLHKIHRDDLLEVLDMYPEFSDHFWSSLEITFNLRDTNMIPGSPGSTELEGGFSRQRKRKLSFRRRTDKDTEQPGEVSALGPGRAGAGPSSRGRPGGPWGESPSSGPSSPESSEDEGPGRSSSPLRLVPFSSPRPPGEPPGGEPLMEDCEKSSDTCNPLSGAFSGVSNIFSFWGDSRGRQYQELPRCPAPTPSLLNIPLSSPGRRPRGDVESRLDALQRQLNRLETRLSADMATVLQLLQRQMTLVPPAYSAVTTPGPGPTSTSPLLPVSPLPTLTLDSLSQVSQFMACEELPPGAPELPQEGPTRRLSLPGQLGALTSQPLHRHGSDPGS
Procedure, shortened: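 Thallium-flux (FluxOR) read-out on FDSS: fluorescence read 10 s before and 2 min after stimulation buffer. hERG-BacMam-transduced U2OS cells, compound exposure about 10 min. AC50 by standard Hill equation.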

[12] = qHTS assay for small molecule disruptors of the mitochondrial membrane potential - 1 hr assay (AID 651754; calls by dose curve; also: % is scaled to controls: 0 for no effect and ±100 for the full control effect; nearly all actives have a fitted effect of over 35% in size)
Procedure, shortened: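 Mitochondrial potential in living HepG2 cells after 1 hr compound treatment at 37C was read with Mito-MPS dye added for a further 30 min. Red aggregate and green monomer fluorescence were measured; loss of potential leaves dye as cytoplasmic monomers.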

[13] = molecular target: Peroxisome proliferator-activated receptor alpha (Homo sapiens) (UniProt Q07869); assay: qHTS assay for small molecule agonists of the peroxisome proliferator-activated receptor alpha (PPARalpha) signaling pathway (AID 651778); conditions: PathHunter PPARalpha complementation, chemiluminescence, 6 h; active compounds read high; also: % of control where 0% means no effect
Peroxisome proliferator-activated receptor alpha (Homo sapiens), sequence (Q07869 whole entry, looked up): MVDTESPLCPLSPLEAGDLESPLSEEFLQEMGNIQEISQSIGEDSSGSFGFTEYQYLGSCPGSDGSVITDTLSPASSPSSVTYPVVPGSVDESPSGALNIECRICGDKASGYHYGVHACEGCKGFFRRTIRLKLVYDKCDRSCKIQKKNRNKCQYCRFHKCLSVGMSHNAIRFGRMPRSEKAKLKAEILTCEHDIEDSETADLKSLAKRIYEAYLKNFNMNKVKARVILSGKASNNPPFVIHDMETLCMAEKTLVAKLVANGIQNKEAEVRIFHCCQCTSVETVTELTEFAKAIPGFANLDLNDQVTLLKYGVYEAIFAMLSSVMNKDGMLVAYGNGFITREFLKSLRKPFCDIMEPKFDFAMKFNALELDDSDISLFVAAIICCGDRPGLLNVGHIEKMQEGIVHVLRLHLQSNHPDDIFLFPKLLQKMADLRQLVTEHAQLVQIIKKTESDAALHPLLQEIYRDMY
Procedure, shortened: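 Chemiluminescence from complemented enzyme reported PPARalpha activation in cells after 6 hr of compound treatment at 37 C. The detection reagent was incubated for 60 min at room temperature, and compounds were scored as agonists.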

[14] = qHTS assay for small molecule agonists of the antioxidant response element (ARE) signaling pathway measured by Nrf2-dependant transcriptional activity (AID 720636; active = well fitted curve in the direction sought with a large enough effect in the repeat runs; an effect the other way counts as inactive or inconclusive;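 also: HepG2 cells with an ARE-driven luciferase reporter; % of control where 0% means no effect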)
Procedure, shortened: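 Reporter gene assay, HepG2 ARE-luc: 16 hr compound, 37 C, 5% CO2; read-out luciferase luminescence.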

[15] = qHTS assay for small molecule agonists of the antioxidant response element (ARE) signaling pathway measured by Nrf2-dependant transcriptional activity - cell viability counter screen (AID 720653; active = well fitted curve in the direction sought with a large enough effect in the repeat runs; an effect the other way counts as inactive or inconclusive; also: % is scaled to controls: 0 for no effect and ±100 for the full control effect); conditions: ARE-bla HepG2 viability, CellTiter-Glo ATP luminescence, 16 h; active compounds read low
Procedure, shortened: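 Cytotoxicity counter screen: intracellular ATP quantified by CellTiter-Glo luminescence in the same ARE-bla HepG2 plates, after 16 h compound exposure and a 2 h beta-lactamase substrate step.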

[16] = qHTS assay for cell viability of HEK293 cells (AID 743288); conditions: ATP luminescence (CellTiter-Glo), 18 h; max response: active compounds read low; also: % is scaled to controls: 0 for no effect and ±100 for the full control effect; nearly all actives have a fitted effect of over 50% in size
Procedure, shortened: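 ATP luminescence (CellTiter-Glo) reports metabolically competent cell number after parental HEK293 cells, 2,000/well, were treated with DMSO-dissolved compounds for 18 h at 37 C; reagent incubation 30 min, room temperature.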

[17] = qHTS assay for cell viability of the p53RE-bla HCT-116 cell line (AID 743292); also: % is scaled to controls: 0 for no effect and ±100 for the full control effect; nearly all actives have a fitted effect of over 55% in size
Procedure, shortened: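 Readout: CellTiter-Glo luminescence after 30 min RT. Treatment: compounds in DMSO, 16 h, 37 C. Cells: CellSensor p53RE-bla HCT-116, 4,000/well, preincubated 5 h.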

[18] = molecular target: Nuclear receptor subfamily 1 group I member 3 (Homo sapiens) (UniProt Q14994); assay: Primary qHTS for antagonist of constitutive androstane receptor (CAR) against the NCATS DSHEA and TCM libraries (AID 1794836);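 also: HepG2 cells stably expressing hCAR with CYP2B6 luciferase reporter stimulated by CITCO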
Nuclear receptor subfamily 1 group I member 3 (Homo sapiens), sequence (Q14994 whole entry, looked up): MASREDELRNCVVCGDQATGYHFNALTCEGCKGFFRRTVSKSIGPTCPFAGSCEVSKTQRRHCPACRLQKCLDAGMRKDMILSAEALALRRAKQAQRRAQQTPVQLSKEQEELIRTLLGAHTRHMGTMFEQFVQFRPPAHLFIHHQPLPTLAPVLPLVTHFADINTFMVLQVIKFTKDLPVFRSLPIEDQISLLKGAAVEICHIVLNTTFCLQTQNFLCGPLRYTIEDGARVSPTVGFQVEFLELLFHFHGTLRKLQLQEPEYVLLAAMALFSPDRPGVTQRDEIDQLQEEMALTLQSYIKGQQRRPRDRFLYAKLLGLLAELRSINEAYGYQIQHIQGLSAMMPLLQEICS
Procedure, shortened: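 Antagonist mode: CAR reporter luminescence (ONE-Glo) in HepG2-CYP2B6-hCAR cells stimulated with 48 uM CITCO (final) over 24 h at 37 C, compounds titrated; viability read first by CellTiter-Fluor fluorescence.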

[19] = KB-8-5-11 P-gp reporter qHTS against the NCATS DSHEA and TCM libraries (AID 1919977); also: 0% is about no effect
Procedure, shortened: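 CellTiter-Glo luminescence after ~72 h exposure at 37C gave viability of KB-8-5-11 cells, the P-gp-overexpressing subline. Substances were titrated; colchicine was omitted from assay medium.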

[20] = molecular target: Peroxisome proliferator-activated receptor delta (Homo sapiens) (UniProt Q03181); assay: qHTS assay for small molecule agonists of peroxisome proliferator-activated receptor delta signaling (AID 588534; calls by dose curve;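 also: 0% = DMSO basal wells and 100% = positive control agonist at 10 µM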)
Peroxisome proliferator-activated receptor delta (Homo sapiens), sequence (Q03181 whole entry, looked up): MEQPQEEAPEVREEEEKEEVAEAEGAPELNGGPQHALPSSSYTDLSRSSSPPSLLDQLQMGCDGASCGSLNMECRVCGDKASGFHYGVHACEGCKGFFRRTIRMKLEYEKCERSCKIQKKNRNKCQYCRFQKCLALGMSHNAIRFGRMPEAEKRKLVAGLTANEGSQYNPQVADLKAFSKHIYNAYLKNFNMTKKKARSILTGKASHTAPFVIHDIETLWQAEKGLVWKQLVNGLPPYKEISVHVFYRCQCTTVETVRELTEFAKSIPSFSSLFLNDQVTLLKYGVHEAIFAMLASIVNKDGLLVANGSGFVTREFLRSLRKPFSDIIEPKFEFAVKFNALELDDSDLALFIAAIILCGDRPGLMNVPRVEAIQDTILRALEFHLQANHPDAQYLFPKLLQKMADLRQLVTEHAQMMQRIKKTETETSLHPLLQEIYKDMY
Procedure, shortened: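 Agonist-mode beta-lactamase reporter readout (CCF4 dye, 2 h at RT) after 18 h at 37 °C exposure to a titration; Hill-equation fitting gave EC50 and maximal response.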

COC1=CC(=O)OC(CCc2ccccc2)C1 (stereo unspecified)
inactive: Potency [1] > 92 µM | Potency [2] > 92 µM | Potency [3] > 92 µM | Potency [4] > 92 µM | activity change, negative = cytotoxicity [5] -9.01% | Potency [6] | Potency [7] | activity change, negative = cytotoxicity [8] -1.23% | outcome [9] | outcome [10] | Potency [11] | Potency [12] | max response [13] -9.22% | outcome [14] | max response [15] -8.18% | max response [16] -7.7% | Potency [17] | Potency [18] | Potency [19]

O=c1cc(-c2ccc(O)cc2)oc2cc(O[C@@H]3O[C@H](CO)[C@@H](O)[C@H](O)[C@H]3O[C@@H]3OC[C@](O)(CO)[C@H]3O)cc(O)c12
inactive: Potency [18] | Potency [19]

CCCCC[C@H](O)CC(=O)CCc1ccc(O)c(OC)c1
inactive: Potency [18] | Potency [19]

C=C[C@](C)(O)CCC=C(C)C
inactive: Potency [18] | Potency [19]

COC1=CC(=O)O[C@@H](/C=C/c2ccc3c(c2)OCO3)C1
inactive: Potency [1] > 92 µM | Potency [2] > 92 µM | Potency [3] > 92 µM | Potency [4] > 92 µM | activity change, negative = cytotoxicity [5] -10.4% | Potency [6] | Potency [7] | activity change, negative = cytotoxicity [8] -14.1% | outcome [9] | outcome [10] | outcome [20] | Potency [11] | Potency [12] | max response [13] -0.53% | outcome [14] | max response [15] -10.1% | max response [16] -22% | Potency [17] | Potency [19]

CC1=C2[C@H](/C=C(\C)C(=O)O)CC[C@@H](C)[C@H]2CC1
inactive: Potency [18] | Potency [19]

O=c1cc(-c2ccc(O)cc2)oc2cc(O[C@H]3OC(CO)C(O)C(O)C3O)cc(O)c12 (stereo partly specified)
inactive: Potency [18] | Potency [19]

CCCCCCCCC/C=C/C(=O)CCc1ccc(O)c(OC)c1
inactive: Potency [18] | Potency [19]

O=c1cc(-c2ccc(O)c(O)c2)oc2cc(O[C@@H]3O[C@@H](CO)[C@@H](O)[C@@H](O)[C@H]3O)cc(O)c12
inactive: Potency [18] | Potency [19]

O=c1c(O[C@@H]2O[C@H](CO)[C@H](O)[C@H](O)[C@H]2O)c(-c2ccc(O)c(O)c2)oc2cc(O)cc(O)c12
inactive: Potency [18] | Potency [19]

O=C(OC[C@H]1O[C@@H](OC(=O)c2cc(O)c(O)c(O)c2)[C@H](OC(=O)c2cc(O)c(O)c(O)c2)[C@@H](OC(=O)c2cc(O)c(O)c(O)c2)[C@@H]1OC(=O)c1cc(O)c(O)c(O)c1)c1cc(O)c(O)c(O)c1
inactive: Potency [18] | Potency [19]

C=C(C)C1CC=C(C)C(O)C1 (stereo unspecified)
inactive: outcome [20] | Potency [18] | Potency [19]

O=C(O)[C@H]1O[C@@H](Oc2c(-c3ccc(O)c(O)c3)oc3cc(O)cc(O)c3c2=O)[C@H](O)[C@@H](O)[C@@H]1O
inactive: Potency [18] | Potency [19]
